Measured values from PubChem BioAssay.
Records with an inconclusive call do not appear. Calls of active or inactive are those of the source. Unless noted, how the calls were made is not given here.

How the values were obtained:
[1] = kinase inhibitors against Plasmodium liver-stage infection, cell-based, known kinase inhibitor set, luminescence, hepatoma host viability (AID 624392); settings: Plasmodium liver stage in hepatoma cells, luciferase luminescence, concentration not given here; liver cell % of control: measured here: host liver cell viability; parasite % of control: stronger effect = lower value;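 further: infected cells incubated roughly two days before readout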
[2] = modulators of glucocorticoid suppression of NF-kB, cell-based, luciferase, IL-1B stimulus, dexamethasone (AID 624486); settings: NF-kB luciferase reporter, IL-1B + dexamethasone, luminescence; percent of negative control (+Dex): actives lie on both sides, concentration not given here; z-score: measured here: IL-1B alone, no Dex;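 on percent of negative control (+Dex): 100% = mean signal of vehicle control wells on the plate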
[3] = biological target: Cellular tumor antigen p53 (Homo sapiens) (UniProt P04637); assay: kinase inhibitors altering GFP-p53 stability in HPV16-positive cells, imaging, known kinase inhibitor set, EGFP/DsRed ratio (AID 1053116); settings: stronger effect = higher value; EGFP object count: measured here: GFP-p53 positive objects count;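 further: cells exposed to compounds for 24 h at 37 °C before reading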
Cellular tumor antigen p53 (Homo sapiens), sequence (P04637 whole entry, looked up): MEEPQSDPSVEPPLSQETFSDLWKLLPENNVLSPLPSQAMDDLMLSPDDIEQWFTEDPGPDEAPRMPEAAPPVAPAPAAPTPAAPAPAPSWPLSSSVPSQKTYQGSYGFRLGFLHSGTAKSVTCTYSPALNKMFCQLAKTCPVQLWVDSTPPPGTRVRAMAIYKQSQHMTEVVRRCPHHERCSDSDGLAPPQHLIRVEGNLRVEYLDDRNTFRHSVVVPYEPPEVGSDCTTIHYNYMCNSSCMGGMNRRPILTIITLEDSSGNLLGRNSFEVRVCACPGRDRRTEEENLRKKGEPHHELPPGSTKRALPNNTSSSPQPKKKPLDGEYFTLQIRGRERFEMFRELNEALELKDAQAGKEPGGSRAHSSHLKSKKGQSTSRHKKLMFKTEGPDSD

[4] = IRF3 reporter activation in THP-1 macrophages, cell-based, PMA-stimulated THP-1, luminescence (AID 1053176); settings: PMA-differentiated THP-1, IRF3 reporter luminescence; stronger effect = higher value
[5] = kinase inhibitors altering Pseudomonas killing of worms, whole organism (AID 651566);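 further: tested at 14 µM; sign flipped so higher z means a lower ratio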; settings: C. elegans killed by P. aeruginosa, survival ratio
[6] = activators of macrophage pro-inflammatory response, cell-based, murine, luminescence (AID 652131); settings: murine macrophage pro-inflammatory reporter, stronger effect = higher value
[7] = survival rescue of mitochondrial mutant cells in low glucose, primary screen, MELAS cybrids, Rieske KO mouse fibroblasts, CellTiter-Glo (AID 1508586;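 active means mean z-score across replicates of 1.96 or higher in either the MELAS or the Rieske mutant cell line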;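 further: z relative to plate mean and SD of compound and empty wells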)
[8] = tested on: Aerobactin synthetase IucA (Klebsiella pneumoniae); assay: IucA aerobactin synthetase inhibitors, biochemical, Tocris library, absorbance (AID 1345561); settings: purified IucA enzyme assay, absorbance (OD) read-out; stronger effect = lower value;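 tested at 8 µM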;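 further: 100% = enzyme without compound and 0% = no enzyme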
[9] = growth inhibition of DIPG glioma cells, dose response, cell-based, SU-DIPG-XVII, MIPE5.0, CellTiter-Glo, qHTS (AID 1347060; cut-off not given, nearly all actives have AC50 up to about 26 µM;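 further: cells exposed to compound for 48 hours before viability readout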); settings: SU-DIPG-XVII viability, CellTiter-Glo ATP luminescence
[10] = growth inhibition of DIPG glioma cells, dose response, cell-based, JHH-DIPG-1, MIPE4.0, CellTiter-Glo, qHTS (AID 1347062; cut-off not given, nearly all actives have AC50 up to about 27 µM;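 further: cells exposed to compound for two days before readout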); settings: JHH-DIPG-1 viability, CellTiter-Glo ATP luminescence
[11] = growth inhibition of DIPG glioma cells, dose response, cell-based, SU-DIPG-IV, MIPE4.0, CellTiter-Glo, qHTS (AID 1347063; cut-off not given, nearly all actives have AC50 up to about 30 µM;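 further: compound exposure lasted 48 hours before the viability readout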); settings: SU-DIPG-IV viability, CellTiter-Glo ATP luminescence
[12] = viability loss in pontine glioma line – cell-based, SU-DIPG-XXV, MIPE5.0, CellTiter-Glo, qHTS, dose response (AID 1347065; cut-off not given, nearly all actives have AC50 up to about 26 µM;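 further: cells exposed to compound for 48 hours before ATP readout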); settings: CellTiter-Glo ATP luminescence
[13] = sensitizers of A549 cells to miR-34 induction, primary screen, imaging, A549 dox-inducible miR-34, nuclei and caspase counts (AID 1347080;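 active means compounds whose cell count with miR-34 switched on is under 0.7 times the count with it off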); settings: A549 miR-34 inducible, Hoechst nuclei count, 48 h
[14] = viability rescue of complex I mutant cybrids, primary screen, cell-based, galactose medium, ATP luminescence (AID 1645843;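 active means z-score of at least 1.8 in each of two replicates, scored against plate mean and spread of sample wells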;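 further: positive z means more ATP and so rescue of galactose-driven cybrid death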); settings: complex I mutant cybrid cells, 72 h, stronger effect = higher value
[15] = MELAS cybrid survival, CellTiter-Glo 48 h, stronger effect = higher value
[16] = Rieske KO mouse fibroblast survival, CellTiter-Glo 72 h

Structure (SMILES): Cn1c(=O)c(Oc2ccccc2)cc2cnc(NC3CCOCC3)nc21
- liver cell % of control [1]: 106%
- parasite % of control [1]: 60.6% (inactive)
- percent of negative control (+Dex) [2]: 105% (inactive)
- z-score [2]: 1.03
- EGFP object count [3]: 3.5
- EGFP/DsRed ratio [3]: 0.0479 (inactive)
- fraction signal [4]: -0.005 (inactive)

Structure (SMILES): CC(=O)Nc1ccc2c(c1)c(C1=C(c3cn(C)c4ccccc34)C(=O)NC1=O)cn2C
- liver cell % of control [1]: 87.4%
- parasite % of control [1]: 47.8% (inactive)
- percent of negative control (+Dex) [2]: 97.5% (inactive)
- z-score [2]: -1.79
- EGFP object count [3]: 35.5
- EGFP/DsRed ratio [3]: 0.557 (inactive)
- fraction signal [4]: -0.0135 (inactive)

Structure (SMILES): O=C1NC(=Nc2ccccc2)SC1=Cc1ccc2ncccc2c1
- liver cell % of control [1]: 124%
- parasite % of control [1]: 68.1% (inactive)
- percent of negative control (+Dex) [2]: 98% (inactive)
- z-score [2]: 0.04
- EGFP object count [3]: 3
- EGFP/DsRed ratio [3]: 0.0469 (inactive)
- fraction signal [4]: -0.003 (inactive)

Structure (SMILES): COc1ccc2c(c1)C(c1ccccc1Cl)=Nc1c(n[nH]c1C)N2
- liver cell % of control [1]: 81.2%
- parasite % of control [1]: 28.8% (inactive)
- percent of negative control (+Dex) [2]: 92% (inactive)
- z-score [2]: -0.45
- EGFP object count [3]: 3
- EGFP/DsRed ratio [3]: 0.0722 (inactive)
- fraction signal [4]: 0.0035 (inactive)

Structure (SMILES): Nc1c(C(=O)c2cccc(C(O)CO)c2)cnn1-c1ccc(F)cc1 (configuration not stated)
- liver cell % of control [1]: 101%
- parasite % of control [1]: 60.5% (inactive)
- percent of negative control (+Dex) [2]: 110% (inactive)
- z-score [2]: 1.48
- EGFP object count [3]: 4.5
- EGFP/DsRed ratio [3]: 0.197 (inactive)
- fraction signal [4]: 0.0035 (inactive)

Structure (SMILES): Cn1cc(C2=C(c3cn(C)c4cc(N)ccc34)C(=O)NC2=O)c2ccccc21
- liver cell % of control [1]: 85.5%
- parasite % of control [1]: 26.4% (inactive)
- percent of negative control (+Dex) [2]: 96% (inactive)
- z-score [2]: -2.26
- EGFP object count [3]: 41.5
- EGFP/DsRed ratio [3]: 0.462 (inactive)
- fraction signal [4]: -0.0115 (inactive)

Structure (SMILES): O=C1NC(=O)C(=Cc2ccc3ncccc3c2)S1
- liver cell % of control [1]: 98%
- parasite % of control [1]: 60.7% (inactive)
- percent of negative control (+Dex) [2]: 126% (active)
- z-score [2]: 3.21
- EGFP object count [3]: 5
- EGFP/DsRed ratio [3]: 0.206 (inactive)
- fraction signal [4]: 0.005 (inactive)

Structure (SMILES): O=S(=O)(CCNCc1ccc(-c2ccc3ncnc(Nc4ccc(OCc5cccc(F)c5)c(Cl)c4)c3c2)o1)c1ccccc1
- liver cell % of control [1]: 108%
- parasite % of control [1]: 102% (inactive)
- percent of negative control (+Dex) [2]: 96.5% (inactive)
- z-score [2]: -0.355
- z-score [5]: -0.37 (inactive)
- z-score [6]: 3.07 (inactive)
- fraction signal [4]: -0.004 (inactive)
- z-score [7, 15]: 0.171 (inactive)
- z-score [7, 16]: -0.45

Structure (SMILES): Nc1c(C(=O)c2ccc(C#CCN3CCOCC3)cc2)cnn1-c1ccc(F)cc1
- liver cell % of control [1]: 110%
- parasite % of control [1]: 75.7% (inactive)
- percent of negative control (+Dex) [2]: 106% (inactive)
- z-score [2]: 1.64
- EGFP object count [3]: 4.5
- EGFP/DsRed ratio [3]: 0.119 (inactive)
- fraction signal [4]: 0.01 (inactive)

Structure (SMILES): CN1CCN(CCc2cccc(C(=O)c3cnn(-c4ccc(F)cc4)c3N)c2)CC1
- liver cell % of control [1]: 112%
- parasite % of control [1]: 51.1% (inactive)
- percent of negative control (+Dex) [2]: 96.5% (inactive)
- z-score [2]: 1.1
- EGFP object count [3]: 5
- EGFP/DsRed ratio [3]: 0.187 (inactive)
- fraction signal [4]: 0.0015 (inactive)

Structure (SMILES): CC(O)CNc1cc(-c2[nH]c3cccnc3c2-c2ccc(F)cc2)ccn1 (configuration not stated)
- liver cell % of control [1]: 229%
- parasite % of control [1]: 13.2% (inactive)
- percent of negative control (+Dex) [2]: 106% (inactive)
- z-score [2]: 0.42
- EGFP object count [3]: 4
- EGFP/DsRed ratio [3]: 0.042 (inactive)
- fraction signal [4]: 0.0055 (inactive)

Structure (SMILES): CC(=O)Nc1ccc2c(C3=C(c4cn(C)c5ccccc45)C(=O)NC3=O)cn(C)c2c1
- liver cell % of control [1]: 83.1%
- parasite % of control [1]: 16.4% (inactive)
- percent of negative control (+Dex) [2]: 114% (inactive)
- z-score [2]: -1.25
- EGFP object count [3]: 61.5
- EGFP/DsRed ratio [3]: 0.596 (active)
- fraction signal [4]: -0.009 (inactive)

Structure (SMILES): COc1cc2ncn(-c3cc(OCc4ccccc4C(F)(F)F)c(C(N)=O)s3)c2cc1OC
- percent of negative control (+Dex) [2]: 103% (inactive)
- z-score [2]: -0.44
- z-score [5]: 0.57 (inactive)
- z-score [6]: -0.405 (inactive)
- fraction signal [4]: 0.0355 (inactive)
- remaining activity [8]: 94.3% (inactive)
- AC50 [9]: 1.48 µM (active)
- AC50 [10]: 5.9 µM (active)
- AC50 [11]: 14.8 µM (active)
- AC50 [12]: 1.05 µM (active)
- fold change ([13]; stronger effect = lower value, cell number ratio, induced over uninduced): 1.05 (inactive)
- fold change ([13]; measured here: relative caspase fold change +Dox/-Dox): 1.26
- cell count ([13]; measured here: total cells with miR-34 induction, stronger effect = lower value): 1110
- cell count ([13]; measured here: total cells without miR-34 induction): 1060
- z-score [7, 15]: -0.422 (inactive)
- z-score [7, 16]: -0.574
- z-score [14]: -0.495 (inactive)

Structure (SMILES): Cn1cc(C2=C(c3ccc4ccccc4c3)C(=O)NC2=O)c2ccccc21
- liver cell % of control [1]: 105%
- parasite % of control [1]: 53.6% (inactive)
- percent of negative control (+Dex) [2]: 94% (inactive)
- z-score [2]: -0.025
- EGFP object count [3]: 3
- EGFP/DsRed ratio [3]: 0.0576 (inactive)
- fraction signal [4]: -0.001 (inactive)

Structure (SMILES): COc1cc[nH]c1C=C1C(=O)Nc2ccc(F)c(C#CC(O)C(N)C(C)O)c21 (configuration not stated)
- liver cell % of control [1]: 76.5%
- parasite % of control [1]: 46.6% (inactive)
- percent of negative control (+Dex) [2]: 135% (inactive)
- z-score [2]: 0.23
- EGFP object count [3]: 250
- EGFP/DsRed ratio [3]: 1.32 (inactive)
- fraction signal [4]: 0.0035 (inactive)

Structure (SMILES): Fc1ccc(-c2ncn(C3CCNCC3)c2-c2ccnc(Oc3cccc(F)c3)n2)cc1
- liver cell % of control [1]: 80.2%
- parasite % of control [1]: 175% (inactive)
- percent of negative control (+Dex) [2]: 111% (inactive)
- z-score [2]: 0.615
- z-score [5]: -0.555 (inactive)
- z-score [6]: -0.299 (inactive)
- fraction signal [4]: -0.0075 (inactive)
- z-score [7, 15]: -0.13 (inactive)
- z-score [7, 16]: -0.344

Structure (SMILES): COc1ccccc1CCN=C1NC(=O)C(=Cc2ccc3ncccc3c2)S1
- liver cell % of control [1]: 109%
- parasite % of control [1]: 68.7% (inactive)
- percent of negative control (+Dex) [2]: 90.5% (inactive)
- z-score [2]: -0.58
- EGFP object count [3]: 5
- EGFP/DsRed ratio [3]: 0.0846 (inactive)
- fraction signal [4]: 0.39 (active)

Structure (SMILES): O=C1NC(=NCc2ccccc2Cl)SC1=Cc1ccc2ncccc2c1
- liver cell % of control [1]: 108%
- parasite % of control [1]: 42.1% (inactive)
- percent of negative control (+Dex) [2]: 95% (inactive)
- z-score [2]: -0.715
- EGFP object count [3]: 9
- EGFP/DsRed ratio [3]: 0.384 (inactive)
- fraction signal [4]: -0.0075 (inactive)

Structure (SMILES): Cn1cc(C2=C(c3cn(CCCCCO)c4ccccc34)C(=O)NC2=O)c2ccccc21
- liver cell % of control [1]: 97.8%
- parasite % of control [1]: 31.3% (inactive)
- percent of negative control (+Dex) [2]: 101% (inactive)
- z-score [2]: -1.23
- EGFP object count [3]: 18.5
- EGFP/DsRed ratio [3]: 0.347 (inactive)
- fraction signal [4]: -0.0115 (inactive)
